Shn3 inh set2 – reduction of Shn3 3'UTR firefly luciferase signal, primary screen, Schnurri-3 inhibitor project, cell-based, Clone20 osteoblasts, set 2; inhibition, % at 12.5 µM; AID 588674, 2011; actives 0.52% (n = 360,000); Clone20 osteoblast Shn3 3'UTR firefly luciferase, 24 h;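 active = mean inhibition of at least 75% with every replicate also reaching 75%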;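 also: 0% = median of neutral control wells and 100% = pilot-screen positive control compound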
CF NFkB block – inhibitors of PAF-induced NF-kB signaling, primary screen, cell-based, GFP fluorescence, uHTS; KKLEB NF-kB-GFP reporter, GFP fluorescence overnight; inhibition, % at 5 µM; actives 0.86% (n = 360,000); AID 588850, 2011;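 active = at least 50% inhibition at 5 µM, scaled per plate between neutral and stimulator controls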;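 also: PAF is a Pseudomonas aeruginosa culture filtrate used as stimulus; plate controls were PAF-stimulated DMSO wells for no effect and unstimulated DMSO wells for full effect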
HIF-2a block – HIF-2a reporter inhibitors, primary screen, luminescence, 786-0 RCC cells | 786-0 RCC cells HIF-2a reporter, luciferase luminescence, overnight | inhibition, % at 18.8 µM | actives 0.72% (n = 360,000);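 active = inhibition of the luminescence signal of 40% or more relative to plate controls, in a single-dose primary screen at 18.75 µM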
Peg3 prom inh – Peg3 promoter-driven luciferase inhibitors, primary screen, cell-based, HeLa, luciferase luminescence | HeLa PEG-Prom luciferase reporter, overnight | inhibition, % at 20 µM | actives 1.7% (n = 360,000) | AID 588405, 2011;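 active = inhibition of at least 50% at 20 µM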
KKLEB cytotox – cytotoxicity in KKLEB CF airway cells, primary screen, cytotoxicity control for CF NF-kB inhibitor project, cell-based, uHTS, fluorescence assay plates; KKLEB CF airway cells viability, ATPlite luminescence, overnight; stronger effect = lower value; cells stimulated with P. aeruginosa culture filtrate; activity change (cytotoxicity), % at 5 µM; actives 0.36% (n = 360,000); AID 602141, 2011;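 active = corrected activity change at or below -50% at 5 µM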
MITF TRPM1 inh – inhibitors of MITF-dependent TRPM1 promoter reporter, primary screen, cell-based, SK-MEL-5, single point, luciferase | inhibition, % at 12.5 µM | actives 0.83% (n = 330,000) | SK-MEL-5 TRPM1 promoter luciferase, 24 h;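 active = mean inhibition across replicates of 60% or more, whatever share of single replicates reaches that level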
Active calls of the source: *; . = no result shown; ! = not active in a repeat. A selection: hits, their analogues and other compounds. The true share with any hit is near 2.8%.

SMILES	Shn3 inh set2	CF NFkB block	HIF-2a block	Peg3 prom inh	KKLEB cytotox	MITF TRPM1 inh
Cc1ccc(-n2cc(CN3CCC(O)(c4ccccn4)CC3)c(-c3ccc(F)cc3)n2)cc1	12	29	-12	-14	-17	-10
CCN(CC)CCn1c(=N)n(CC(O)COc2cccc(C)c2)c2ccccc21 (stereo not given)	82	-2	18	58*	-18	4
O=c1[nH]c(C2CCN(S(=O)(=O)c3ccccc3)CC2)nc2c1nnn2Cc1c(F)cccc1Cl	13	5	28	18	-13	4
CCCNC(=O)C1(C)CCN(C(=O)c2ccc3sccc3c2)C1 (stereo not given)	24	-15	-1	9	15	.
CC1CCCCN1C(=O)COC(=O)c1ccc(=O)n(Cc2ccccc2)n1 (stereo not given)	5	-2	-1	-1	10	-5
CCCNC(=O)C(Cc1ccc(F)cc1)NC(=O)c1ccccc1 (stereo not given)	4	-10	12	-1	1	1
Oc1ccc(CNc2ccccc2F)c2cccnc12	75	-5	-12	40	3	65*
COc1ccc(-c2sc3cc4c(cc3c2C#CC2(N)CCCCC2)OCO4)cc1	-4	1	-94	93*	-2	14
COc1ccccc1/C=C1\CCCC2=C1Nc1nnnn1C2c1ccccc1OC (stereo not given)	91*	46	26	101*	-12	50
CC(=O)c1cccc(NC(=O)Nc2ccc3c(c2)N(C)C(=O)CS3)c1	30	61*	-55	29	-15	-5
C/C=C1\NC(=O)[C@H](C)NC(=O)[C@@H](NC(=O)[C@@H](Cc2ccc(O)cc2)NC(=O)[C@@H](NC(=O)/C(C)=C/C)C(C)C)[C@@H](C)OC(=O)[C@H](CCCCc2ccc(O)cc2)NC(=O)[C@@H](CCC(=O)O)NC1=O	-17	7	0	3	2	-14
COc1cc(/C=C/C2=NNC(=O)CC2)cc(OC)c1OC	4	-12	14	61*	5	47
Cc1ccc(C)c(C(=O)CN2C(=O)c3ccccc3S2(=O)=O)c1	12	9	-53	1	0	16
CC(C)(C)c1ccc(C(=O)N2CCNCC2)cc1	9	1	-2	-3	-10	-4
O=C(O)Cc1sc(Nc2cccc3ccccc23)nc1-c1ccc(Cl)cc1	-8	2	-2	9	-21	8
COc1ccc(C(=O)Nc2cc([N+](=O)[O-])ccc2N2CCCC2)cc1	0	-1	12	8	-1	-1
Cc1nc(-c2cccc(NC(=O)c3ccc(Cl)c(S(=O)(=O)N4CCCC4)c3)c2)cs1	58	-6	-37	55*	-6	.
COC(=O)c1ccccc1NC(=O)CSc1nc2ccsc2c(=O)n1CCCCC(=O)O	4	-31	12	18	4	.
CC(NC(=O)c1ccco1)C(=O)OC(C)C(=O)NCc1ccccc1 (stereo not given)	-21	-12	19	7	4	-4
O=C(Nc1ccccc1)c1cc(C2CCCN(C(=O)C3CC3)C2)on1 (stereo not given)	17	-1	25	23	0	.
COc1ccc(NC(=O)CN(C)C(=O)CCc2ccccc2)cc1	-6	2	-2	1	-1	-1
Cc1cc(C)cc(S(=O)(=O)c2cn(C)c3cc(N4CCN(C)CC4)c(F)cc3c2=O)c1	-6	6	1	100*	-7	51
Cc1cc(C)c[n+](C2=C([O-])c3ccccc3C(=O)/C2=N\S(=O)(=O)c2cccs2)c1	-4	16	15	13	-8	105*
Nc1ccccc1C(=O)NC1CCCNC1=O (stereo not given)	-8	0	15	7	-5	.
CCOC(=O)CC1Sc2ccccc2NC1=S (stereo not given)	10	9	8	14	0	4
SMILES	Shn3 inh set2	CF NFkB block	HIF-2a block	Peg3 prom inh	KKLEB cytotox	MITF TRPM1 inh
O=C(COC(=O)c1ccccc1O)NC12CC3CC(CC(C3)C1)C2	-97	-10	-45	-212	12	.
Cc1nc2c(-c3ccc(F)cc3)cnn2c(N)c1-c1ccccc1	-4	-1	25	-10	-54*	-1
CCCCC(CC)CN=C(N)NC(N)=NCCCCCCN=C(N)NC(N)=NCC(CC)CCCC (stereo not given)	97*	52*	98*	103*	-17	110*
CC(C)(C)OC(=O)N[C@@H](Cc1ccccc1)c1nnc(SCC(N)=O)o1	9	-6	9	6	15	-1
CC(C)N1CCN(c2ccncc2S(=O)(=O)N2CCN(C)CC2)CC1	53	26	6	-3	-3	.
Cc1ccc(C(=O)O/N=C(\N)c2ccccn2)cc1C	45	1	-6	76*	-12	52
CNc1c2cccc(C)c2nc2c(C(=O)NCCN(C)C)cccc12	97*	95*	62*	108*	-39	100*
C#CCOCCOCCOCCNc1nc(N2CCN(C(=O)CCCCCCCCCCNC(=O)[C@H](CCC(=O)O)n3cc(CCCCCN)nn3)CC2)nc(N2CCN(C(=O)CCCCCCCCCCNC(=O)[C@@H]([C@H](C)O)n3cc(C)nn3)CC2)n1	14	-3	6	-14	28	8
COc1cc(-c2cc3nc(NCCOc4ccccc4)ccn3n2)cc(OC)c1OC	4	-49	-84	53*	-8	.
C/C(CC(=O)NC1CCCC1)=N\NC(=O)c1ccc([N+](=O)[O-])c(Cl)c1	-9	10	11	7	3	4
CN(C)CCn1cnc2c(c1=N)C(c1ccccc1)c1ccc3ccccc3c1O2 (stereo not given)	20	10	-9	109*	-10	93*
O=C(Nc1cccc([N+](=O)[O-])c1)c1ccc([N+](=O)[O-])o1	44	70*	21	42	-9	.
C=CCn1c(=O)c2ccccc2n2c(SCC(=O)/C(C#N)=C(\C)N)nnc12	93*!	2	12	3	-5	-5
C/C(=N/NC(=O)c1ccc(C(C)(C)C)cc1)c1ccccn1	81	26	-170	-95	-6	22
Cc1c(N/N=C(\C#N)C(=O)c2ccccc2)c(=O)n(-c2ccccc2)n1C	89*	8	20	36	0	31
Cc1cccc(OCCN2C(=O)C(=O)c3cc(C)ccc32)c1	19	54*	-79	-76	-14	11
COc1ccccc1N(O)C1CC(=O)N(c2ccc(F)cc2)C1=O (stereo not given)	95*	-2	-58	-2	-1	-5
